According to PubChem BioAssay (NCI):
Values joined by “and” are separate entries in the source; they are usually repeats but may differ in a detail not shown here. Identical values can stand only once. This is part of a sample that, as a whole, favours compounds with a hit. Of some 83,000 tested, about 20% had one in any assay.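 Cell lines were cultured in 96-well plates, exposed to a single compound concentration, and assessed for percent growth 48 hours later.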 Active and inactive are the calls of the source. Rule for the calls: active = growth percent below 10; inactive = the rest.

Legend:
Assay in all cases: NCI-60 one-dose screen, 48 h (100 = growth as untreated, 0 = no growth, -100 = all killed)
Details in all cases: 10 µM unless noted
RPMI-8226 leukemia = tested on: RPMI-8226 leukemia
OVCAR-5 ovarian = tested on: OVCAR-5 ovarian
OVCAR-4 ovarian = tested on: OVCAR-4 ovarian
SK-OV-3 ovarian = tested on: SK-OV-3 ovarian
IGROV1 ovarian = tested on: IGROV1 ovarian
OVCAR-3 ovarian = tested on: OVCAR-3 ovarian
HS 578T breast = tested on: HS 578T breast
NCI/ADR-RES ovarian = tested on: NCI/ADR-RES ovarian
T-47D breast = tested on: T-47D breast
BT-549 breast = tested on: BT-549 breast

Row | SMILES | growth (RPMI-8226 leukemia) | growth (OVCAR-5 ovarian) | growth (OVCAR-4 ovarian) | growth (SK-OV-3 ovarian) | growth (IGROV1 ovarian) | growth (OVCAR-3 ovarian) | growth (HS 578T breast) | growth (NCI/ADR-RES ovarian) | growth (T-47D breast) | growth (BT-549 breast)
1 | Oc1cccc2cccnc12 | 84% (inactive) and 97.1% (inactive) | 89.4% (inactive) | 60.6% (inactive) and 120% (inactive) and 114% (inactive) | 107% (inactive) and 97.8% (inactive) and 99.9% (inactive) | 120% (inactive) and 118% (inactive) and 104% (inactive) | -6.09% (active) and 105% (inactive) and 104% (inactive) | 116% (inactive) and 101% (inactive) | 83% (inactive) and 108% (inactive) and 114% (inactive) | 29% (inactive) and 95.8% (inactive) and 97.9% (inactive) | 106% (inactive) and 113% (inactive) and 101% (inactive)
2 | CO[C@H](/C(C)=C/C=C/C(C)=C/c1coc(C)n1)[C@H](C)[C@H]1C[C@@H](O)[C@@]2(C)O[C@H]2/C=C/[C@@H](C)[C@@H]2C[C@@H](CC(=O)O2)C[C@H]2O[C@@H]2C(=O)O1 | -14.5% (active) | 34.2% (inactive) | -6.77% (active) | 32.3% (inactive) | -35.5% (active) | -36.3% (active) | -2.81% (active) | 19% (inactive) | 64% (inactive) | 8.66% (active)
3 | O=C1c2ccccc2C(=O)C(Cl)C1Cl (stereo not given) | 31.1% (inactive) | 112% (inactive) | -89% (active) | 99.5% (inactive) | 78.4% (inactive) | -75.2% (active) | – | 86.5% (inactive) | -38% (active) | 78.5% (inactive)
4 | COc1ccc(OC)c(/C=C/[N+](=O)[O-])c1 | -28.9% (active) | 20.2% (inactive) | – | 64.7% (inactive) | -4.14% (active) | -59% (active) | 4.59% (active) | 17.7% (inactive) | 16.6% (inactive) | -45.5% (active)
5 | Cc1c(N)nc([C@H](CC(N)=O)NC[C@H](N)C(N)=O)nc1C(=O)N[C@H](C(=O)N[C@H](C)[C@@H](O)[C@H](C)C(=O)N[C@H](C(=O)NCCc1nc(-c2nc(C(=O)NCCC[S+](C)C)cs2)cs1)[C@@H](C)O)C(OC1OC(CO)C(O)C(O)C1OC1OC(CO)C(O)C(OC(N)=O)C1O)c1cnc[nH]1 (stereo not given in full) | 76.4% [2.5 µM] (inactive) | 59.5% [2.5 µM] (inactive) | 104% [2.5 µM] (inactive) | 98% [2.5 µM] (inactive) | 42.3% [2.5 µM] (inactive) | 83.5% [2.5 µM] (inactive) | -2.02% [2.5 µM] (active) | 39.3% [2.5 µM] (inactive) | 92.2% [2.5 µM] (inactive) | 54% [2.5 µM] (inactive)
6 | C[C@]12CC[C@H](O)CC1=CC[C@@H]1[C@@H]2CC[C@]2(C)C(=O)CC[C@@H]12 | 80.4% (inactive) | 92.3% (inactive) | 95.3% (inactive) | 116% (inactive) | 80.5% (inactive) | 90.6% (inactive) | 130% (inactive) | 99.1% (inactive) | 96.4% (inactive) | 98.3% (inactive)
7 | CC[n+]1c(-c2ccccc2)c2cc(N)ccc2c2ccc(N)cc21 | 7.63% (active) | 49.4% (inactive) | 11.6% (inactive) | 47.3% (inactive) | 9.12% (active) | -0.305% (active) | 3.75% (active) | 87.6% (inactive) | 11.2% (inactive) | -35.7% (active)
8 | COC1=C(C)C(=O)C2=C(C1=O)C(CO)N1C(C#N)C3CC4C(C1C2N1CCOC41)N3C (stereo not given) | -41.3% (active) | 11.1% (inactive) | – | 42.4% (inactive) | – | -18.7% (active) | -55.2% (active) | -21.4% (active) | -16.8% (active) | -64.3% (active)
9 | CC[C@@]1(O)C[C@H](OC2CC(N(C)C)C(O)C(C)O2)c2c(O)c3c(c(O)c2[C@H]1OC1CC(N(C)C)C(O)C(C)O1)C(=O)c1cccc(O)c1C3=O (stereo not given in full) | -50.6% (active) | -21% (active) | -57.2% (active) | 24.2% (inactive) | -71% (active) | 1.09% (active) | -38.5% (active) | -12.7% (active) | 1.62% (active) | -61.3% (active)
10 | CC[C@@]1(O)C(=O)OCc2c1cc1n(c2=O)Cc2cc3ccccc3nc2-1 | -39.7% (active) | -1.11% (active) | -36.2% (active) | 7.05% (active) | -62.2% (active) | -34% (active) | 22.6% (inactive) | -2.49% (active) | -7.95% (active) | -39.9% (active)
11 | Cc1cc(N=Nc2ccccc2C)ccc1N | 17.5% (inactive) | 84.7% (inactive) | 69.2% (inactive) | 99.1% (inactive) | 77.1% (inactive) | 73.2% (inactive) | – | 79.4% (inactive) | 59% (inactive) | 69.7% (inactive)
